Here are results for 5 compounds from PubChem BioAssay.

Results filed as inconclusive are left out. Active and inactive are the calls of the source.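 The calls were made as follows, unless noted: active = differentiation response of at least 50%, scaled between solvent and reference control, from cells with both markers; inactive = the rest.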

Experiment [1] in a line: yeast TOR pathway RPL19A-GFP modulators, primary screen, cell-based, S. cerevisiae, multiplex flow cytometry (AID 1862; in the data active = percent of DMSO control GFP below about 86%;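 also: lower values mimic rapamycin by blocking the RPL19A rise seen in DMSO cells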). The conditions noted are these: S. cerevisiae RPL19A-GFP strain, flow cytometry fluorescence, 3 h; at 10 µM; stronger effect = lower value. (In flow cytometry, cells or beads pass a laser one at a time.)
Experiment [2] is described as follows: modulators of MEP2-GFP levels in yeast, primary screen, S. cerevisiae, multiplex flow cytometry (AID 1867;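 active = GFP response, as percent of the DMSO control, above the screen-wide mean plus 3 SD, about 139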;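 also: median GFP channel fluorescence of barcode-gated MEP2-GFP cells measured by flow cytometry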). Conditions: S. cerevisiae MEP2-GFP strain, 3 h, at 10 µM, stronger effect = higher value, 100% means same as DMSO wells.
Experiment [3] is described as follows: modulators of CIT2-GFP expression in yeast, primary screen, S. cerevisiae, GFP fusion, multiplex flow cytometry (AID 1870;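 active = percent response above a set limit, the screen-wide mean plus 3 SD, cut at about 130% in these data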;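 also: barcoded CIT2-GFP strain pooled with four other GFP strains with rapamycin as positive control; median GFP fluorescence per well over plate mean of DMSO wells so 100% = DMSO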). Conditions: 3 h, at 10 µM, stronger effect = higher value.
The nature of experiment [4]: modulators of LAP4-GFP expression in yeast, primary screen, S. cerevisiae, multiplex flow cytometry (AID 1873;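 active = GFP signal, as percent of the solvent control, above the screen mean plus 3 SD, about 149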). The conditions noted are these: 3 h, at 10 µM, stronger effect = higher value.
Experiment [5] can be described thus: modulators of AGP1-GFP expression in yeast TOR pathway, primary screen, cell-based, multiplex flow cytometry, S. cerevisiae (AID 1887;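 active = GFP signal above the screen-wide mean plus 3 SD, that is over about 124.5% of the solvent control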;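 also: AGP1-GFP fusion strain of S. cerevisiae within a five-strain barcoded multiplex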). The conditions noted are these: 3 h, at 10 µM, stronger effect = higher value.
Experiment [6] is described as follows: inhibitors of CD8+ T cell-vesicle binding, pilot screen, LFA-1/ICAM-1 modulator project, MLPCN validation set, flow cytometry (AID 2523;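 active = response below a set limit, under 55% cells CD8-positive and vesicle-bound, and CD8 cells' 90th-percentile brightness under 279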;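 as to vesicle binding response: mean PE anti-B7-1 fluorescence of CD8+ cells relative to row control; 100% = QL9-loaded vesicles with DMSO vehicle in the same plate row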). The conditions noted are these: 2C mouse CD8+ T cells, at 7 µM, stronger effect = lower value; double positive events: measured here: CD8+/vesicle+ event percentage.
For experiment [7], the target named is Integrin beta-1 (Homo sapiens) + Integrin alpha-4 (Homo sapiens) (UniProt P13612+P05556). The experiment can be described thus: inhibition of HUTS-21 binding to VLA-4, pilot screen, VLA-4 allosteric modulator project, U937 cells, HUTS-21 mAb, flow cytometry, validation set (AID 2674;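 active = inhibition above 50%, about 3 SD of the validation set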;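 also: antibody binding induced by the VLA-4 ligand LDV present at three times its Kd; 0% = LDV ligand with antibody and no compound and 100% = antibody without LDV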). Conditions: HUTS-21 LIBS mAb binding, at 6.7 µM, stronger effect = higher value, binding induced by LDV ligand.
Chain of Integrin beta-1 (Homo sapiens) + Integrin alpha-4 (Homo sapiens) (P05556 whole entry, looked up): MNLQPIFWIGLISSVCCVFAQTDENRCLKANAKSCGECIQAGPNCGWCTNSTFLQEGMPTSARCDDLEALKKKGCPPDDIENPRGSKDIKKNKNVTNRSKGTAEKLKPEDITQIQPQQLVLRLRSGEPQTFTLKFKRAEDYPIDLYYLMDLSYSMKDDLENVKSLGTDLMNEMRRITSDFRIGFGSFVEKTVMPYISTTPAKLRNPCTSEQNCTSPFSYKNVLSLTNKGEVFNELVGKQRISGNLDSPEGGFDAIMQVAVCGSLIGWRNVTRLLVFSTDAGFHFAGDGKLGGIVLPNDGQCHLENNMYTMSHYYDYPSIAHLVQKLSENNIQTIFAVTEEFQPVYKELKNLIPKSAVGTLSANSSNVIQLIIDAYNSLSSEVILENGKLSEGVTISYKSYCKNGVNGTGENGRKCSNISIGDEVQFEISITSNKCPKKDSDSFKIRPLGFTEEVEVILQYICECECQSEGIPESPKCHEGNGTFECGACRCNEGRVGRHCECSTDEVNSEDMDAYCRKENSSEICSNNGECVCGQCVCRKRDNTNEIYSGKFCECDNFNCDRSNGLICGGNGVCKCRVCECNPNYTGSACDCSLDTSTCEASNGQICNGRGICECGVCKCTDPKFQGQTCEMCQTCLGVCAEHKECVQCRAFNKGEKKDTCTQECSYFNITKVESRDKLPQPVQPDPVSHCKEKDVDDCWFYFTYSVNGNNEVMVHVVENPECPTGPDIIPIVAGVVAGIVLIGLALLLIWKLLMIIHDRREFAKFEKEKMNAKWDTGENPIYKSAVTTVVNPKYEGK
Chain of Integrin beta-1 (Homo sapiens) + Integrin alpha-4 (Homo sapiens) (P13612 whole entry, looked up): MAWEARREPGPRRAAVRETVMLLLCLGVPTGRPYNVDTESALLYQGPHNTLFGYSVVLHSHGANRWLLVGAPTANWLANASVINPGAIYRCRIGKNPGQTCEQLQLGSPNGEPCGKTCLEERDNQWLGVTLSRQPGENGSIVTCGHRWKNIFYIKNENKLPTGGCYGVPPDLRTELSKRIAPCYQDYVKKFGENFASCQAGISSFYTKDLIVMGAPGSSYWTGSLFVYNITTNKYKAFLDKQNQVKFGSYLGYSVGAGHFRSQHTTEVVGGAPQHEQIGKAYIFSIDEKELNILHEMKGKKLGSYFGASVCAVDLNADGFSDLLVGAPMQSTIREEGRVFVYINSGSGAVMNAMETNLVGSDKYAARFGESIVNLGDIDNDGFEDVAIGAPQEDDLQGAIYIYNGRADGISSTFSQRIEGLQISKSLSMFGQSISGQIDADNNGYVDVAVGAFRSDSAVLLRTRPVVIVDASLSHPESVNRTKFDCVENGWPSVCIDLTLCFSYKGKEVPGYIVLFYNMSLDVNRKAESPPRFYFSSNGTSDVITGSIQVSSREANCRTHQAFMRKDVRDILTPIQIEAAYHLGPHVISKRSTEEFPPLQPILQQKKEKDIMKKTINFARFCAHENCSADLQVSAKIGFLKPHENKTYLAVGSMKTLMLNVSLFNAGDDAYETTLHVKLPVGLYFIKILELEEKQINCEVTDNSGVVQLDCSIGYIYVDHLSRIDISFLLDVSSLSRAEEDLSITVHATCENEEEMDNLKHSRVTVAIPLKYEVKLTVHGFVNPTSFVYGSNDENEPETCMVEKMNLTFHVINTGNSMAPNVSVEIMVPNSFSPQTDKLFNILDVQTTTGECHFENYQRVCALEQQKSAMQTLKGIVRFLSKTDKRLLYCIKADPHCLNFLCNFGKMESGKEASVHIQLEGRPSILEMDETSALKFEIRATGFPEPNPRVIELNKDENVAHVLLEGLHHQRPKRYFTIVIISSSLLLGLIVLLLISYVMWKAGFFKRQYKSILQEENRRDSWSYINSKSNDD

The nature of experiment [8]: superoxide lowering in aged yeast cells, pilot screen, validation compound set (AID 2706;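 active = superoxide response below 65% of plate, a cut near 3 SD across the whole screen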;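 also: yeast exposed to compound for one week at 30 degrees C before staining; 100% = mean of all compound wells on the same plate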). Conditions: S. cerevisiae aging, superoxide DHE fluorescence; at 10 µM, stronger effect = lower value.
Experiment [9] addresses Beta-adrenergic receptor kinase 1 (Homo sapiens) (UniProt P25098). The experiment is described as follows: GRK2 binders displacing RNA aptamer, biochemical, validation, human GRK2, bead flow cytometry (AID 488806;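 active = aptamer binding inhibition above 30%, about 3 SD of noise from non-fluorescent compounds; inactive = inhibition at or below 30%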). Conditions: bead-bound GRK2, FAM-aptamer displacement, at 10 µM, stronger effect = higher value.
Experiment [10] concerns the target AP-2 complex subunit beta (Homo sapiens) (UniProt P63010). The experiment is described as follows: inhibitors of arrestin peptide binding to AP2, pilot screen, biochemical, validation set, GST-AP2 beads, flow cytometry (AID 504541;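 active = inhibition above 54%, about 3 SD of non-fluorescent compounds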;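 also: AP2 carries R879A mutation and is captured from E. coli lysate; bead-bound FITC arrestin peptide fluorescence measuring arrestin peptide binding to AP2; 0% = DMSO wells and 100% = excess unlabeled arrestin peptide control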). Conditions: FITC arrestin peptide, at 10 µM, stronger effect = higher value, AP2 beta2 appendage fragment, R879A mutant.
A short description of experiment [11]: yeast V-ATPase proton transport modulators, S. cerevisiae, pHLuorin, HTS validation (AID 504600; in the data active = response above about 15%;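 also: plate controls were DMSO for no effect and reference compound for full effect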). The conditions noted are these: S. cerevisiae pHLuorin cytosolic pH, at 10 µM, stronger effect = higher value.
Experiment [12] relates to anti-desmoglein-3 scFv antibody binding to human DSG3. The experiment is described as follows: inhibitors of anti-DSG3 scFv binding to DSG3, pilot screen, biochemical, validation compound set, bead-based, flow cytometry (AID 588368;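 active = binding below the plate cutoff, the plate median minus 3 SD, with a reading above zero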;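 also: signal is the median channel fluorescence of bead-bound GFP antibody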). The conditions noted are these: Protein G beads, DSG3-Fc, scFv-GFP binding, at 10 µM, stronger effect = lower value.
A short description of experiment [13]: inhibitors of fungal efflux pumps CDR1, CDR2, MDR1, pilot screen, validation compound set, multiplex, phenotypic (AID 588506;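 active = efflux inhibition above 0.42, the validation set average plus 4 SD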;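 also: Nile Red retained in cells so higher fluorescence means more efflux inhibition; 0 = negative control wells and 1 = enniatin B 25 µM full block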). The conditions noted are these: S. cerevisiae pump-expressing triplex, Nile Red efflux flow cytometry; at 10 µM; stronger effect = higher value; the pumps come from Candida albicans.
Experiment [14] addresses ATP-binding cassette sub-family B member 6 (Homo sapiens) (UniProt Q9NP58). The experiment is described as follows: ABCB6 transporter inhibitors, pilot screen, K562-ABCB6 cells, flow cytometry, validation set (AID 588550;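 active = inhibition above the screen-wide mean plus 3 SD, about 51%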;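 also: 0% = DMSO wells and 100% = benzethonium chloride 70 µM positive control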). Conditions: K562-ABCB6 porphyrin accumulation, 1 h, at 10 µM, stronger effect = higher value.
Experiment [15] in a line: promoters of myeloid differentiation in arrested cells, primary screen, cell-based, GFP/MAC1 double positive, flow cytometry, validation set (AID 588685).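 Also: compound exposure lasts four days before antibody staining and flow analysis; 0% = DMSO wells and 100% = 5 µM fulvestrant positive control.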 Conditions: ER-HoxA9 marrow cells, stronger effect = higher value, normalized: vehicle 0, fulvestrant 100.

Chain of Beta-adrenergic receptor kinase 1 (Homo sapiens) (P25098 whole entry, looked up): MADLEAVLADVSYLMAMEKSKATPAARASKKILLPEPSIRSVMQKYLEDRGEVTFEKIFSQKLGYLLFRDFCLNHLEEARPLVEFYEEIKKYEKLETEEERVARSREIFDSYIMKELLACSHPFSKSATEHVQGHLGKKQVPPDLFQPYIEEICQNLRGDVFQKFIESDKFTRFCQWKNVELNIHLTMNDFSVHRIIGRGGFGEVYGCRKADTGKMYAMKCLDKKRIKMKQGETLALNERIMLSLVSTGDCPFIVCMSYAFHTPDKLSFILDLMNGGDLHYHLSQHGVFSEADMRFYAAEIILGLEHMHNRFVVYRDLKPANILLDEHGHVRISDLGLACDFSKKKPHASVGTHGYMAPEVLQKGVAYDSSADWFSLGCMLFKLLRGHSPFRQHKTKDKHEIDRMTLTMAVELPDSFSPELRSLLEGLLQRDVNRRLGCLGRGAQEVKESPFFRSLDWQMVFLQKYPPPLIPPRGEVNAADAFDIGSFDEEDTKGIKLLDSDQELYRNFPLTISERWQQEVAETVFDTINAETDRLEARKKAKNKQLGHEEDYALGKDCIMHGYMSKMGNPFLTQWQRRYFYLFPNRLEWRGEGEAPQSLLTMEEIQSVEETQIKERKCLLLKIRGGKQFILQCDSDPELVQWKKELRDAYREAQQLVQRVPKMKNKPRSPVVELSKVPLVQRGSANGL
Chain of ATP-binding cassette sub-family B member 6 (Homo sapiens) (Q9NP58 whole entry, looked up): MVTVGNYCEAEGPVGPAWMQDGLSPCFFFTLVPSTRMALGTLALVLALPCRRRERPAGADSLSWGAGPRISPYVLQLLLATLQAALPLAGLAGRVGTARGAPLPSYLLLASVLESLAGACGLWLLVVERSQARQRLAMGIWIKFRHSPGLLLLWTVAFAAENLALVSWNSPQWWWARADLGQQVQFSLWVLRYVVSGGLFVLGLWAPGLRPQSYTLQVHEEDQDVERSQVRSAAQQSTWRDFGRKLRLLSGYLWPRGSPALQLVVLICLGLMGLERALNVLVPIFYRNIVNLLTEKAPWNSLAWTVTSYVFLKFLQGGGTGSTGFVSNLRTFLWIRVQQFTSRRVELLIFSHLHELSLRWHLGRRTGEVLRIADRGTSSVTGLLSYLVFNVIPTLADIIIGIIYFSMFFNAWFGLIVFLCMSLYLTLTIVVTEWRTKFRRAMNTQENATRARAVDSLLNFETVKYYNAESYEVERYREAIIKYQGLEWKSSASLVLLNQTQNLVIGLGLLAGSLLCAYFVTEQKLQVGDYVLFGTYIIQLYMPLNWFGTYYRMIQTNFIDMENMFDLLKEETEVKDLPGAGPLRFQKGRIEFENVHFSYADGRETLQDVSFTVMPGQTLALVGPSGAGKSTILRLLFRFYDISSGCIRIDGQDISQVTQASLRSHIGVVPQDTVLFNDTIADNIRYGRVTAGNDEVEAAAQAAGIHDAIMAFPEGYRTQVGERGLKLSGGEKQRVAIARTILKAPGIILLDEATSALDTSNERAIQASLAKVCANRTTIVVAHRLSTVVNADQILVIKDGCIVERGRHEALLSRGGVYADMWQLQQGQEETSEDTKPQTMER
Chain of AP-2 complex subunit beta (Homo sapiens) (P63010 whole entry, looked up, the tested form may be a part, one chain of several): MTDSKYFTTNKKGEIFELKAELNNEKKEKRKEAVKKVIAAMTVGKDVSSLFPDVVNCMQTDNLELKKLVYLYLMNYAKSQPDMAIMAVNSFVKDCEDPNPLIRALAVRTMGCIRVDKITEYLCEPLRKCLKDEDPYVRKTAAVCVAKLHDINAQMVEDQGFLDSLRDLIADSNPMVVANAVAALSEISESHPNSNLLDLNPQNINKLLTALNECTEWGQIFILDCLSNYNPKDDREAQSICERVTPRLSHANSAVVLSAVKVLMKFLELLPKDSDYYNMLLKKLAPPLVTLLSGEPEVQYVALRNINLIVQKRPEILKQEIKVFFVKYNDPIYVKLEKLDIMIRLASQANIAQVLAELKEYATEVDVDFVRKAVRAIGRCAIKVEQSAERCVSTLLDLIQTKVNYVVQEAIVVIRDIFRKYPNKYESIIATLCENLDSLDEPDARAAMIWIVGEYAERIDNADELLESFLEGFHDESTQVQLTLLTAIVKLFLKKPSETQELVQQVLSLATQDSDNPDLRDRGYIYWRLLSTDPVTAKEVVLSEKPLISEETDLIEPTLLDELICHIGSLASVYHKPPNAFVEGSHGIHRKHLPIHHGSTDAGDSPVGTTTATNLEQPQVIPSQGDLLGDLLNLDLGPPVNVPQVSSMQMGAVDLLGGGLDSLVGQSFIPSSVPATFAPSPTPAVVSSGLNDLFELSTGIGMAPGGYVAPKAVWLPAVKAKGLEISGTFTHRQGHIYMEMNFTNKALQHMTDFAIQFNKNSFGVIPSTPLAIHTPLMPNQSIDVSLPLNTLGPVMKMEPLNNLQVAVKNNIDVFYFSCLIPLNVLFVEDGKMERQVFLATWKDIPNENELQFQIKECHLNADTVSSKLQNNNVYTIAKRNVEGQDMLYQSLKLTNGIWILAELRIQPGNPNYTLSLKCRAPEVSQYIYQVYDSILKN

Regarding `COc1cc2c(cc1OC)-c1cc(OCc3ccccc3Cl)nc(=O)n1CC2`, the percent of DMSO control GFP in [1] is 98.8% (inactive). In addition, the GFP response vs DMSO in experiment [2] is 98.9% (inactive); in experiment [4], 99.4% (inactive). Moreover, in experiment [3], the percent response of DMSO control was 101% (inactive). Moreover, the GFP response, % of DMSO in experiment [5] is 97.5% (inactive). In experiment [6], the double positive events came out at 57.7%. Also, the vesicle binding response in experiment [6] was 172% (inactive). Moreover, the values for the inhibition in [7], in experiment [10] and in experiment [14] were 9.09% (inactive), 4.7% (inactive) and 4% (inactive), respectively. Also, the superoxide response (% of plate) in [8] is 97.5% (inactive). Besides, the aptamer binding inhibition in [9] was 4% (inactive). The response in experiment [11] was -7% (inactive). Besides, the binding (% of control) in experiment [12] was 99.8% (inactive). Further, in experiment [13], the efflux inhibition (fraction of control) was 0.06 (inactive). Besides, the differentiation response in experiment [15] was -18% (inactive).

`O=S(=O)(NCCCCCNS(=O)(=O)c1ccccc1)c1ccccc1`: in experiment [1], the percent of DMSO control GFP is 104% (inactive). Further, the GFP response vs DMSO in experiment [2] was 105% (inactive); in [4], 92.3% (inactive). The percent response of DMSO control in experiment [3] was 95.9% (inactive). The GFP response, % of DMSO in experiment [5] is 92.8% (inactive). For the same compound, in experiment [6], the double positive events worked out at 57.2%. In experiment [6], the vesicle binding response was 127% (inactive). Also, the inhibition – broadly, the drop in the measured response relative to a control, in per cent – was -13.3% (inactive) in experiment [7], 3.03% (inactive) in experiment [10] and 10% (inactive) in experiment [14]. Besides, the superoxide response (% of plate) in experiment [8] was 104% (inactive). Further, in experiment [9], the aptamer binding inhibition is -3% (inactive). Also, the response in experiment [11] was 1.49% (inactive). The binding (% of control) in experiment [12] was 103% (inactive). Moreover, the efflux inhibition (fraction of control) in experiment [13] was 0.56 (active). The differentiation response in [15] is -11.5% (inactive).

With `CN1CCCC(OC(=O)c2ccc3c(c2)OCCO3)C1` (stereo not given), the percent of DMSO control GFP in [1] is 101% (inactive). Moreover, the figures for the GFP response vs DMSO in [2] and in experiment [4] were 106% (inactive) and 82.3% (inactive), respectively. Also, in [3], the percent response of DMSO control is 108% (inactive). The GFP response, % of DMSO in [5] was 96.3% (inactive). In experiment [6], this compound came in with a double positive events of 58.8%. Also, in [6], the vesicle binding response was 175% (inactive). In addition, the inhibition was -8.64% (inactive) in experiment [7], 2.71% (inactive) in experiment [10] and 8% (inactive) in [14]. The superoxide response (% of plate) in experiment [8] was 100% (inactive). The aptamer binding inhibition in experiment [9] is 0% (inactive). In [11], the response was -2.88% (inactive). Besides, the binding (% of control) in experiment [12] is 96% (inactive). In experiment [13], the efflux inhibition (fraction of control) is 0.41 (inactive). Besides, in [15], the differentiation response was 1.41% (inactive).

For `O=C(O)c1ccccc1O`, the percent of DMSO control GFP in experiment [1] is 101% (inactive). Also, the GFP response vs DMSO in [2] was 101% (inactive); in experiment [4], 97.4% (inactive). Besides, in [3], the percent response of DMSO control was 96.9% (inactive). Besides, the GFP response, % of DMSO in experiment [5] was 98.8% (inactive). Also, the double positive events in experiment [6] came to 59%. Further, the vesicle binding response in experiment [6] was 178% (inactive). Further, the inhibition in [7] is 15.6% (inactive); in experiment [10], 0.05% (inactive); in experiment [14], 0% (inactive). For the same compound, the superoxide response (% of plate) in [8] was 100% (inactive). Moreover, the aptamer binding inhibition in experiment [9] was 3% (inactive). The response in [11] is -0.04% (inactive). Also, in experiment [12], the binding (% of control) was 104% (inactive). Also, the efflux inhibition (fraction of control) in experiment [13] is 0.44 (active). The differentiation response in experiment [15] is -9.89% (inactive).

As to `Clc1ccc2c(c1)C(N1CCNCC1)=Nc1ccccc1O2`, in [1], the percent of DMSO control GFP was 107% (inactive). For the same compound, the GFP response vs DMSO is 106% (inactive) in [2] and 101% (inactive) in [4]. Also, the percent response of DMSO control in experiment [3] is 109% (inactive). Also, the GFP response, % of DMSO in experiment [5] is 105% (inactive). This compound also yielded a double positive events in experiment [6] of 64%. Moreover, the vesicle binding response in [6] was 200% (inactive). Moreover, the inhibition in experiment [7] is -42.2% (inactive); in experiment [10], 24.4% (inactive); in experiment [14] it was 7% (inactive). In addition, the superoxide response (% of plate) in experiment [8] is 103% (inactive). In addition, the aptamer binding inhibition in [9] is -1% (inactive). For the same compound, in experiment [11], the response is -1.95% (inactive). Besides, the binding (% of control) in experiment [12] is 101% (inactive). The efflux inhibition (fraction of control) in experiment [13] was -0.47 (inactive). Also, the differentiation response in experiment [15] was -8.27% (inactive).
